Results: PubChem BioAssay (Tox21)
Inconclusive results are not listed. The source made the active and inactive calls. Calls come from the whole dose curve; as a rule, active = well fitted activation curve with a large enough effect in the repeat runs; inconclusive = weak or mixed curves; inactive = flat fitted curve, though single readings scatter.

experiment: A CellTox Green Cytotoxicity Assay to monitor cytotoxicity in HepG2 cells - 40 hour (AID 1224879); details: CellTox Green fluorescence; series mostly up to 76.8 µM; cytotoxicity increase: at the top concentration; note: nearly all actives have a fitted effect of over 40% in size
From the text: National Center for Advancing Translational Sciences [NCATS]
NIH Chemical Genomics Center [NCGC]
U.S. Environmental Protection Agency [EPA]
National Institutes of Environmental Health Sciences [NIEHS]
National Toxicology Program [NTP]
Cell-based models are critical for drug discovery. Determining the natural cytotoxic effects resulting from test compounds is an essential research activity. A CellTox Green Cytotoxicity Assay to monitor cytotoxicity in real time of continues cell culture during 40 hours of the compound treatment was used to screen Tox21 10K library compounds in HepG2 cells. CellTox Green Cytotoxicity Assay is a nonlytic, homogeneous, biofluorescent method to measure cytotoxicity in cell culture after experimental manipulation. The assay system uses a proprietary asymmetric cyanine dye that is excluded from viable cells but preferentially stains the dead cell's DNA. […] Viable cells produce no appreciable increases in fluorescence. Therefore, the fluorescence signal produced by the binding interaction with dead cell DNA is proportional to cytotoxicity.
The mixture of HepG2 cell suspension and reagents were dispensed at 600cells/6 ul/well in 1536-well tissue culture treated black solid bottom plates using a Multidrop dispenser. After the assay plates were incubated at a 37 C/5% CO2 incubator for 5 hours, 23 nL of compounds dissolved in DMSO, positive and negative controls was transferred to the assay plate by a pintool work station. The plates were incubated at 37 C for 40 hours. The fluorescence intensity were measured at 0h, 8h, 16h, 24h, 32h and 40h time points using ViewLux plate reader during compound treatment.
% is set by controls: 0 for no effect and ±100 for the full control effect; potency is the fitted concentration of half-maximal effect.

Compound | cytotoxicity increase | Potency
CN1CCN(N)CC1 | 9.93% [at 35.3 µM] (inactive) | –
O=C(O[C@@H](C(=O)O)[C@@H](OC(=O)c1ccccc1)C(=O)O)c1ccccc1 | 5.27% (inactive) | –
COc1ccccc1N1CCN(CCCNc2cc(=O)n(C)c(=O)n2C)CC1 | -9.07% [at 35.3 µM] (inactive) | –
O=C1CCC(C2CCCCC2)CC1 | – | 38.9 µM (active)
Cc1nc(-c2ccccn2)ncc1C(=O)Nn1cc(C)c2cc(F)ccc21 | 2.93% (inactive) | –
CC1(O)CSC(C)(O)CS1 (stereo not given) | -5.73% (inactive) | –
COC(=O)c1ccc2cc(C(=O)OC)ccc2c1 | -18% [at 15.8 µM] (inactive) | –
CCOc1ccc(OCC)c(Cl)c1 | 19.6% (inactive) | –
CCOC(=O)C1CC(=O)C(=C(O)C2CC2)C(=O)C1 (stereo not given) | 6.95% (inactive) | –
Cc1nnc(SCC2=C(C(=O)O)N3C(=O)[C@@H](NC(=O)Cn4cnnn4)[C@H]3SC2)s1 | -6.83% [at 35.3 µM] (inactive) | –
CC1CN(c2ccccc2)NC1=O (stereo not given) | -1.74% (inactive) | –
O=C(O)C(=O)Cc1c[nH]c2ccccc12 | 15.9% (inactive) | –
C1CSCCS1 | 2.48% (inactive) | –
O=C(O)c1ccccc1Nc1cc(Cl)ccc1C(=O)O | 28.2% [at 15.8 µM] (inactive) | –
CCCNC(C)(C)COC(=O)c1ccccc1 | -7.95% [at 35.3 µM] (inactive) | –
COc1ccc2nc(NC(=O)Nc3ccccc3)sc2c1 | – | 4.25 µM (active)
O=C(O)c1cccc(Cl)c1Cl | -1.69% (inactive) | –
C=CC1CO1 (stereo not given) | 0.679% (inactive) | –
O=c1[nH]c(=O)n([C@H]2C[C@H](O)[C@@H](CO)O2)cc1C(F)(F)F | – | 19 µM (active)
CCN1CC(CCN2CCOCC2)C(c2ccccc2)(c2ccccc2)C1=O (stereo not given) | -1.56% [at 35.3 µM] (inactive) | –

Compound | cytotoxicity increase | Potency
CN1CCC[C@@H]1Cc1c[nH]c2ccc(CCS(=O)(=O)c3ccccc3)cc12 | -5.55% [at 35.3 µM] (inactive) | –
CN(CCCN1c2ccccc2CCc2ccccc21)CC(=O)c1ccc(Cl)cc1 | – | 21.3 µM (active)
OCCN(CCO)c1ccccc1 | -4.26% (inactive) | –
FC(F)(F)C(Cl)(Cl)Cl | 5.27% (inactive) | –
N#CSCC(=O)O | 0.27% [at 35.3 µM] (inactive) | –
CC(C)=CCC[C@](C)(O)[C@@H]1CC=C(C)CC1 | – | 49 µM (active)
CC(C)CC(=O)OCc1ccccc1 | -0.721% (inactive) | –
OCc1ccccc1O | 3.14% [at 35.3 µM] (inactive) | –
CCOC(=O)[C@H](CCc1ccccc1)N[C@@H](C)C(=O)N1Cc2cc(OC)c(OC)cc2C[C@H]1C(=O)O | -0.373% [at 35.3 µM] (inactive) | –
NC(=O)Cc1cccc(C(=O)c2ccccc2)c1N | -18.6% [at 35.3 µM] (inactive) | –
CCOC(=O)NCCC[Si](OCC)(OCC)OCC | 3.52% (inactive) | –
CCCNC(C)C(=O)Nc1c(C)csc1C(=O)OC (stereo not given) | -25.2% [at 35.3 µM] (inactive) | –
CCCC(CCC)(C(=O)OCC)C(=O)OCC | -17.6% [at 35.3 µM] (inactive) | –
OCC(CBr)(CBr)CBr | -2.76% (inactive) | –
CC(C)CCCCCCc1ccc(OCCOCCO)cc1 | -6.14% (inactive) | –
CCOC(=O)C(Br)c1ccccc1 (stereo not given) | -2.48% (inactive) | –
O=C1CCN(c2ccccc2)N1 | 0.0261% (inactive) | –
CC(C)=CCCC(C)CCOC=O (stereo not given) | -2.68% (inactive) | –
Nc1cccc(S(=O)(=O)O)c1 | -0.963% (inactive) | –
CC1=C(O)C(=O)OC1C (stereo not given) | -13.5% (inactive) | –
